Source: PubChem BioAssay
A549 viability – kills or reduces viability of A549 cells in Nrf2 counter-screen; A549 ARE-Fluc cells, CellTiter-Fluor viability, 18-24 h; Potency, µM (highest dose often 46 µM), for inactives: at the highest dose activity change, negative = cytotoxicity, hits mostly inhibitors; 390,000 compounds, 0.16% hits; AID 504648; also: potency is read from the fitted curve at half-maximal effect
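A549 ARE-Fluc cells in 5% FBS OPTI-MEM, 5000 cells/well, rested 2 h then exposed to compounds in concentration-response for 18-24 h at 37 °C. Viability by CellTiter-Fluor fluorescence (Ex 405/Em 525) after 30 min; luciferase luminescence (BugLite, 15 min, RT) read afterwards.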
PI4K2A block – PI4K2A (human) kinase inhibition; purified PI4K2A, ADP-Glo luminescence, 1 h; active compounds read low; activity change, negative = inhibition, % at 76.9 µM; 420,000 compounds, 0.13% hits; in the data active = activity change below about -50%; inconclusive = mostly about -30% to -49%;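 also: -100% = wells without enzyme as full effect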
Target sequence (Q9BTU6 whole entry, looked up): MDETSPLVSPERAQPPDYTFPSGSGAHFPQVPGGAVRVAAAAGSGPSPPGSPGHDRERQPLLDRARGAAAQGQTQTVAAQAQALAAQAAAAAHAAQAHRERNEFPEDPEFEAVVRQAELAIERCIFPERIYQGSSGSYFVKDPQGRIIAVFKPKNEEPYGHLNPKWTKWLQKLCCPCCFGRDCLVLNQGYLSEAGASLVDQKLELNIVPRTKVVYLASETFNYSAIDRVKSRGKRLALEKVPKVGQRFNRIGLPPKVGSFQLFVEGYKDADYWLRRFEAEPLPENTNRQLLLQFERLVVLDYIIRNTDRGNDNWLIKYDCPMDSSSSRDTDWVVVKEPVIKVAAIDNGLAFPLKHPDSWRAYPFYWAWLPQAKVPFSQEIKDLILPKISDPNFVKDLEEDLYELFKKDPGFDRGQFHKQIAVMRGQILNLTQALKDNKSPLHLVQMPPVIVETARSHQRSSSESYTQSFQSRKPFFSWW
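PI4K2A activity was measured by ADP-Glo luminescence: enzyme (4 ug/mL stock) and phosphatidylinositol (1.2 mM stock) in Tris pH 7.5/MgCl2/EGTA/Triton X-100 buffer were reacted with ATP (300 microM stock) for one hour at ambient temperature.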
Nrf2 block – Nrf2 pathway inhibition | A549 ARE-Fluc reporter, luciferase luminescence, 18-24 h | Potency, µM (doses to about 46 µM), without a hit: top-dose activity change, negative = inhibition, usual class: inhibitors | 360,000 compounds, 2.1% hits | AID 504444; also: potency is read from the fitted curve at half-maximal effect; nearly all actives have a fitted effect of over 60% in size
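Cells were seeded and rested 2 h, then exposed to compounds for 18-24 h. CellTiter-Fluor was read first as a viability measure. BugLite was added 15 min before the final luminescent read of ARE-luciferase activity in A549 cells.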
KB-3-1 tox – kills parental KB-3-1 adenocarcinoma cells; 400,000 compounds, 1.4% hits; AID 1347075; KB-3-1 viability, CellTiter-Glo ATP luminescence, 72 h; Potency, µM (highest dose often 46.1 µM), actives largely listed as cytotoxic; also: potency is read from the fitted curve at half-maximal effect; nearly all actives have a fitted effect of over 60% in size
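Here the drug-naive KB-3-1 line serves as comparator for MDR sub-line selectivity; cells received compound titrations, 72 h at 37 °C, then CellTiter-Glo readout.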
KB-V1 cytotox – KB-V1 MDR subline cytotoxicity; KB-V1 MDR cells viability, CellTiter-Glo, 72 h; Potency, µM (doses to about 46.1 µM), usual class: cytotoxic; 400,000 compounds, 3.4% hits; AID 1347076; also: potency is read from the fitted curve at half-maximal effect; nearly all actives have a fitted effect of over 60% in size
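Drug-selected KB-V1 cells, grown in DMEM lacking phenol red with 10% FBS, receive compound titrations; after three days at 37 degrees C, surviving cell ATP is quantified by CellTiter-Glo luminescence and responses normalized and curve-fitted.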
Giardia kill – kills Giardia lamblia. Giardia lamblia trophozoite viability. activity change, % at 7.66 µM, hits read low. 340,000 compounds, 0.15% hits; in the data active = activity change below about -80%; inconclusive = between about -30% and that limit;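 also: parasites exposed to compound for two days anaerobically before the ATP read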
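Each well holds 100 Giardia trophozoites and compound. After two days (48 hrs) at 37 deg C in anaerobic conditions, ATP is quantified by luminescence.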
* = called active by the depositor; i = inactive; ? = inconclusive; · = no result shown. An excerpt weighted towards active compounds, which were near 5.7% of everything screened. Unless noted, calls follow the shape of the dose curve; as a rule, active = well fitted curve in the direction sought with a large enough effect; inconclusive = small, poorly fitted or top-dose-only effect, or another doubt; inactive = no such curve, though single readings can be large; an effect the other way counts as inactive or inconclusive. Unless noted, % is scaled to controls: 0 for no effect and ±100 for the full control effect.

SMILES	A549 viability	PI4K2A block	Nrf2 block	KB-3-1 tox	KB-V1 cytotox	Giardia kill
CC1CCN(CCOCCOc2ccccc2-c2ccccc2)CC1	-6.7%	-5.3	?	i	11.6µM*	16.7
COc1ccc(CN(C(=O)/C=C/C(=O)c2ccc(OC)cc2O)C(C(=O)NC2CCCCC2)c2ccncc2)cc1 (stereo not drawn)	-12.0%	5.6	9.7%	i	2.59µM*	-0.1
Cc1sc2nc(CN3CCCC3)nc(N3CCN(C(=O)c4ccco4)CC3)c2c1C	0.9%	-2.6	?	i	i	-18.2
CCOc1cc(C(=O)OCC(=O)c2c(N)n(C)c(=O)n(C)c2=O)cc(OCC)c1OCC	-14.2%	1.9	-22.0%	i	18.4µM*	-10.9
Cc1ccc(-n2nnnc2-c2cccc(C)c2)cc1	-3.2%	-1.3	6.9%	?	?	-1.6
COc1cccc(/C=N/Nc2nccnc2Cl)c1O	-5.0%	-59.9*	0.2%	?	i	2.8
O=C(OCc1cn(Cc2cccc(F)c2)nn1)N1CCCCC1	·	-5.8	·	·	·	·
O=C(NCc1ccc2c(c1)CCN2C(=O)c1ccc(F)cc1)c1ccc(Br)o1	-13.0%	-1.8	·	?	2.59µM*	·
O=C(O)Cc1ccc2sc(-c3ccccc3)nc2c1	-6.6%	-67.1*	11.5%	?	?	-9.6
C=CCN(C)C(C#Cc1ccccc1)c1ccccc1C(F)(F)F (stereo not drawn)	·	5.4	·	·	·	·
COc1ccc(C(CNC(=O)c2cc3ccccc3cc2OC)N2CCCC2)cc1 (stereo not drawn)	-3.4%	3.6	7.2%	i	4.61µM*	16.0
CCOC(=O)N1CCN(c2cc3nccnc3cc2F)CC1	2.1%	2.4	-11.9%	i	20.6µM*	6.9
COc1ccc(-c2ccnc3nc(Sc4ncc(C(F)(F)F)cc4Cl)nn23)cc1	2.5%	0.8	·	i	14.6µM*	5.5
CO[C@H]([C@H](C)/C=C/N(C)C=O)[C@@H](C)C(=O)CC[C@H](C)[C@H](O)[C@H](C)[C@H]1OC(=O)/C=C/C(C)=C/C[C@H](O)C[C@@H]2C=CC[C@@H](C[C@H](OC)[C@@]3(CO3)[C@@H](OC)C[C@@H](OC)[C@@H]1C)O2	·	0.5	·	·	·	·
O=C(CSc1ncnc2[nH]ncc12)Nc1nc(-c2ccc(F)c(F)c2)cs1	7.1%	-0.1	6.51µM*	i	?	-0.4
COc1cc(/C=N/Nc2ncc(C(F)(F)F)cc2Cl)cc(OC)c1O	2.7%	-3.2	-7.7%	?	20.6µM*	1.4
Cc1ccc(C(=O)c2cc([N+](=O)[O-])ccc2N2CCOCC2)cc1	-21.4%	1.9	0.3%	2.06µM*	0.82µM*	3.8
CC1=C(C(=O)Nc2cc(Cl)ccc2C)C2(CCCCC2)OC1=O	-11.6%	1.8	6.0%	·	·	·
O=C(OCCOc1ccccc1)c1cccc(S(=O)(=O)N2CCOCC2)c1	-0.3%	-2.0	21.7%	i	18.4µM*	-8.9
CCN(CC)C(=O)C1CCN(S(=O)(=O)c2ccc3oc4ccccc4c3c2)CC1	-3.8%	4.6	20.6µM*	i	11.6µM*	-3.8
C/C=C/c1ccc([C@H]2[C@@H](CN(CC(C)C)S(=O)(=O)c3ccccc3[N+](=O)[O-])N(C(=O)Nc3cccc(OC)c3)[C@H]2CO)cc1	·	2.0	·	·	·	·
COc1ccc(C(=O)N2CCN(c3ccc(C)cc3)CC2)cc1OC	-3.3%	-7.9	-18.9%	i	i	25.7
COc1ccccc1/C=C/C=N\N1CCN(Cc2ccccc2Cl)CC1	-9.5%	19.4	8.6%	i	16.4µM*	-23.3
CC(=O)NCCNC(=O)C1(C)Cc2c(-c3cccc(C(N)=O)c3)ccnc2O1 (stereo not drawn)	·	8.3	·	i	i	·
COCC(=O)Nc1ccc2c(c1)C(=O)N(C)[C@@H]1CC[C@@H](CC(=O)OC)O[C@H]1CO2	·	0.9	·	·	·	·
SMILES	A549 viability	PI4K2A block	Nrf2 block	KB-3-1 tox	KB-V1 cytotox	Giardia kill
Cc1ccc(Cl)cc1N1CCN(C(=O)COc2ccc(S(=O)(=O)NC(C)C)cc2)CC1	-9.6%	1.0	20.6µM*	?	?	-15.9
O=c1[nH]c2cc3c(cc2cc1C(c1nnnn1C1CCCC1)N1CCSCC1)OCCO3 (stereo not drawn)	7.9%	-5.9	1.3%	?	10.3µM*	-20.8
CCOc1cc(C)c(S(=O)(=O)Nc2ccc(Cl)cn2)cc1C	?	-3.6	?	i	?	13.2
COC(=O)[C@]12CCCCC=C1N(Cc1ccc(OC)cc1)C(=O)[C@@H]2CC(=O)NCc1ccc(OC)c(OC)c1	·	-1.8	·	·	·	·
COc1ccc(C(=O)C2CCCN(Cc3cccn3-c3ccc(Cl)cn3)C2)c(OC)c1 (stereo not drawn)	-17.3%	2.5	13.8%	?	11.6µM*	41.0
CC(C)(C)c1ccc(NC(=O)CSc2nnc3scc(-c4ccccc4)n23)cc1	-0.5%	-2.9	16.4µM*	i	?	·
Cc1ccc(N=N/C(=C\O)C(=O)c2ccncc2)cc1	-1.6%	6.2	·	i	i	-16.0
CN(C(=O)Cn1c(=O)n(CCC(=O)NCc2ccc3c(c2)OCO3)c(=O)c2sccc21)c1ccccc1	-6.2%	0.6	-4.9%	·	·	·
CO/N=C\CC(=O)Nc1ccc(Cl)cc1Cl	-15.2%	6.5	2.8%	?	5.8µM*	4.7
CC1CCCN(CCOCCOc2ccc(Cl)cc2Br)C1 (stereo not drawn)	?	0.0	11.6%	?	16.4µM*	13.3
COc1ccccc1S(=O)(=O)N1CCN(c2nc(-c3cccs3)nc3ccccc23)CC1	0.0%	·	-10.3%	·	·	-11.2
Cc1c(C(=O)Nc2ccc(F)cc2F)oc2ccc3c(c12)C(=O)CC(C)(C)O3	-7.2%	-2.4	10.4%	i	i	·
Cc1cccc(C)c1NC(=O)CN(C)C(=O)C1CCN(c2ncnc3sc(C)c(C)c23)CC1	-2.0%	-1.3	?	i	?	-15.5
O=C(NCCc1ccccc1)OCc1cn(Cc2ccccc2F)nn1	·	-2.8	·	·	·	·
CCCCNc1c(-c2ccc(SC3CCCCC3)c(OC)c2)nc2ccc(C)cn12	?	-1.3	?	?	?	11.5
Cc1ccnc(NC(=S)N2CCN(C)CC2)c1	·	·	·	i	i	·
Clc1ccc2c(Cl)cc[n+](CCC3CCCCC3)c2c1	·	·	·	i	i	·
O=C(Nc1cc(S(=O)(=O)N2CCOCC2)ccc1N1CCCCC1)c1ccccc1	4.0%	0.7	-1.5%	i	5.17µM*	-1.8
CCN(CC)C(=O)CSc1ncnc2sccc12	1.8%	2.5	?	i	i	15.4
